Assay results from patent US20060193821, “Aptamers to the human IL-12 cytokine family and their use as autoimmune disease therapeutics” (published 2006).

target: IL-12 (human, p35/p40 heterodimer) (Homo sapiens, UniProt P29459;P29460 SEQ:57-253,SEQ:23-328); test: competition; fold specificity for IL-23 over IL-12; 250 nM IL-12, saturation re-analysis of competition data; conditions: G4; XNA; deoxy A and G, 2'-OMe C and U
Experimental: Several of the minimized constructs from the dRmY Selection 2 were also assayed in a competition format in which cold aptamer was titrated and competed away trace ³²P ATP labeled aptamer In the competition assay, the [IL-23] was held constant, the [trace labeled aptamer] was held constant, and the [unlabeled aptamer] was varied. The KD was calculated by fitting the following equation to the data: Fraction aptamer bound=amplitude*([aptamer]/(KD+[aptamer]))+background binding.
The competitive binding data was re-analyzed in a saturation binding experiment where the concentration of ligand (aptamer) was varied and the concentration of receptor ([…]) was held constant and the [bound aptamer] was plotted versus the [total input aptamer].

IL-12 (human, p35/p40 heterodimer), sequence (P29459 23-219, chain 1 of 2): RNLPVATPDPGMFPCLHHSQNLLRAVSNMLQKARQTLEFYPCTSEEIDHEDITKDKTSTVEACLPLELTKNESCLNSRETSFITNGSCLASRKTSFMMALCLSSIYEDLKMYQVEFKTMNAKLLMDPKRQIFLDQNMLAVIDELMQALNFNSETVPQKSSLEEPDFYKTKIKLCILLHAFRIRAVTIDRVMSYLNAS
IL-12 (human, p35/p40 heterodimer), sequence (P29460 23-328, chain 2 of 2): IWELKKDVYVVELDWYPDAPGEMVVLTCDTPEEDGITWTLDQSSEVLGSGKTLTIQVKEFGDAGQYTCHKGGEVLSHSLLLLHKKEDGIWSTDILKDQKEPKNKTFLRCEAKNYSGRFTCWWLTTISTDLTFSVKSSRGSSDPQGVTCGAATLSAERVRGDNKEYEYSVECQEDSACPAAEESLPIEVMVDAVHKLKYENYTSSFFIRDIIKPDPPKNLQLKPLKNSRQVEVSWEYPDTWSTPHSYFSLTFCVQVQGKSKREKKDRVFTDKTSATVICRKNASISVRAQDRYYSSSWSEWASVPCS

| Sequence | binding signal [fold] |
| --- | --- |
| ACAGGCAAGUAAUUGGGGAGUGCGGGCGGGGUGU | 33 |
